Compound activity: PubChem BioAssay, National Center for Advancing Translational Sciences (NCATS)
An excerpt weighted towards active compounds, which were near 19% of everything screened.
TDP1 cell noCPT: qHTS for Inhibitors of human tyrosyl-DNA phosphodiesterase 1 (TDP1): qHTS in cells in absence of CPT; DT40 Tdp1-/- hTDP1 cells, no CPT, ATP luminescence, 48 h; Potency, µM (series often up to 46.2 µM), for inactives: at the top dose activity change, negative = growth inhibition, actives largely listed as inhibitors; actives 15% (n = 420,000); note: potency is the fitted concentration of half-maximal effect; % is set by controls: 0 for no effect and ±100 for the full control effect; nearly all actives have a fitted effect of over 55% in size
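Readout: luminescence from CellTiter-Glo after 30 min in the dark at RT. Cells: DT40 Tdp1-/- with stable hTDP1, 400/well. Exposure: compounds alone, ≥48 hr, 37 °C.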
DT40 TDP1 CPT: DT40-hTDP1 cell growth loss with CPT. Potency, µM (titrated, usually from 46.2 µM), for inactives: at the top dose activity change, negative = growth inhibition, usual class: inhibitors. chicken DT40 Tdp1-/-;hTDP1 cells + 20 nM CPT, ATP luminescence, 48 h. actives 12% (n = 420,000); note: potency is the fitted concentration of half-maximal effect; % is set by controls: 0 for no effect and ±100 for the full control effect; nearly all actives have a fitted effect of over 55% in size
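Chicken DT40 Tdp1-/- cells complemented with human TDP1, 400 cells/well, exposed to compounds plus 20 nM camptothecin for at least 48 h at 37 C; viability read as ATP content by CellTiter-Glo luminescence.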
TDP1 block: blocks human tyrosyl-DNA phosphodiesterase 1. Q9NUW8. recombinant TDP1, AlphaScreen DNA substrate cleavage. Potency, µM (series often up to 130 µM), without a hit: at the highest dose activity change, negative = inhibition, most hits filed as inhibitors. actives 0.28% (n = 350,000). AID 485290; note: potency is the fitted concentration of half-maximal effect; % is set by controls: 0 for no effect and ±100 for the full control effect; nearly all actives have a fitted effect of over 40% in size
Target sequence (Q9NUW8 whole entry, looked up): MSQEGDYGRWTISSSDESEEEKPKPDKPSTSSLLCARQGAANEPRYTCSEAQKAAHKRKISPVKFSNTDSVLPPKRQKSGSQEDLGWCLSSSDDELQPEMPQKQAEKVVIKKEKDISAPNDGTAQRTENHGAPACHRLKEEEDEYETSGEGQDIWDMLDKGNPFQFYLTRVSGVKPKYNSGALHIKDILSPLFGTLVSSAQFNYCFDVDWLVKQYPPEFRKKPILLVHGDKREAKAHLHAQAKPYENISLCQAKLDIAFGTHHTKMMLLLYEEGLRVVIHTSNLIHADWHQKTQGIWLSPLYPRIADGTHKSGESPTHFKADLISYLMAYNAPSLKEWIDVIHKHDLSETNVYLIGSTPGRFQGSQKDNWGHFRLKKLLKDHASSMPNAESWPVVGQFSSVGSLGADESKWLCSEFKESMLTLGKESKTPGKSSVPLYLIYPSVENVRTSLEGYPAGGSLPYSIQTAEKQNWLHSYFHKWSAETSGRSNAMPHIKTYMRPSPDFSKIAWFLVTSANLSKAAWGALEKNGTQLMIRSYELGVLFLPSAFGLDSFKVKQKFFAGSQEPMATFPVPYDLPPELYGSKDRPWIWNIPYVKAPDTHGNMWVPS
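AlphaScreen read-out: signal falls as enzyme removes the 3' tyrosine-FITC from a 5'-biotinylated DNA oligo (15 nM, 5 min, RT). Enzyme was E. coli-made recombinant Tdp1 at 1 nM, exposed to compound for 15 min beforehand; beads 10 ug/ml, 10 min.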
HepG2 tox: HepG2 cytotoxicity, counter-screen for TGF-b inhibitors | HepG2 CAGA-GFP viability, ATP luminescence, 18 h | Potency, µM (titrated, usually from 46.1 µM), inactives show top-dose activity change, negative = cytotoxicity, most hits filed as cytotoxic | actives 0.76% (n = 410,000) | AID 588856; note: potency is the fitted concentration of half-maximal effect
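CellTiter-Glo luminescence gave cytotoxicity after 18 hours at 37 degrees C. The cells were HepG2 CAGA-GFP in 1% FBS DMEM, stimulated with 500 pg/mL TGF-beta after compound addition. %Activity was normalised to no-cell wells (complete cell-killing) and DMSO (no toxicity), and curves were fitted and classified.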
TGFb SMAD3 inh: inhibitors of TGF-b signaling. AID 588855. actives 1.2% (n = 410,000). HepG2 CAGA-GFP TGF-b/SMAD3 reporter, GFP fluorescence, 18 h; TGF-beta stimulated, 500 pg/mL final. Potency, µM (top dose mostly 46.1 µM), inactives show top-dose activity, negative = inhibition, most hits filed as inhibitors; note: potency is the fitted concentration of half-maximal effect; % is set by controls: 0 for no effect and ±100 for the full control effect; nearly all actives have a fitted effect of over 65% in size
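First, reporter cells (HEPG2 CAGA-GFP) rested 2 h at 37 degrees C. Next, compounds were pinned in and TGF-beta added to 500 pg/mL final. After 18 h, GFP was imaged per cell and summed per well.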
IL-1B inflam inh: inflammasome signaling inhibition, IL-1 beta readout; THP-1 LPS/ATP IL-1B secretion, AlphaLISA, 16 h; hits give low values; activity change, % at 57.5 µM; actives 4.7% (n = 360,000); AID 743279; in the data active = activity change below about -50%; inconclusive = mostly about -30% to -49%; note: % is set by controls: 0 for no effect and ±100 for the full control effect
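Secreted IL-1B measured by AlphaLISA bead assay after 16 h compound exposure of THP-1 cells; compounds (final up to 57.5 uM) added 1 h before LPS (250 ng/mL) and ATP (1.25 mM) stimulation; lower signal means less secretion.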
Starred values were filed as active, the others as inactive; u = inconclusive; x = not tested or not shown; [ ] = remark or other dose. Unless noted, calls come from the whole dose curve; as a rule, active = well fitted curve in the direction sought with a large enough effect; inconclusive = small, poorly fitted or top-dose-only effect, or another doubt; inactive = no such curve, though single readings can be large; an effect the other way counts as inactive or inconclusive.

SMILES | TDP1 cell noCPT | DT40 TDP1 CPT | TDP1 block | HepG2 tox | TGFb SMAD3 inh | IL-1B inflam inh
CC(=O)N1CCN(c2csc3ccc(Br)cc3c2=O)CC1 | u | -19% | -4% | 1% | u | x
COCc1ccc(CN2CCCC(C(=O)Nc3ccc(-c4cccc(OC)c4)cc3)C2)o1 (stereo not given) | 15µM* | u | 10% | -26% | -20% | -5
CCc1c(C)nc2cc(-c3ccc(OC)c(OC)c3)nn2c1N1CCCC1 | 23µM* | u | 6% | -93% | 22µM* | u
N#Cc1c(C(F)(F)F)cc(-c2ccccc2)nc1SCCN1CCOCC1 | u | 21µM* | 3% | -5% | 1% | -16
NC(=O)c1ccc(NC(=O)COC(=O)c2cc3c(s2)CCC3)cc1 | -23% | u | 7.1µM* | 3% | -16% | 15
Cc1cc(-c2ccc(NS(=O)(=O)c3ccccc3)c(C)c2)ccc1NS(=O)(=O)c1ccccc1 | 12µM* | 13µM* | x | -24% | -15% | 15
CC1CN(C(=O)NCc2ccccc2)c2cc(Cl)ccc2O1 (stereo not given) | u | u | 1% | 1% | -7% | -20
COc1ccc(-c2cc3nc(-c4ccc(C)cc4)cc(C(F)(F)F)n3n2)cc1 | -1% | 5% | x | -25% | -10% | x
CC(=O)N1CCCc2cc(S(=O)(=O)N(C)CC(=O)Nc3ccccc3)ccc21 | u | u | x | -1% | 7% | 30
O=C(Nc1nc(-c2cccc3ccccc23)cs1)c1ccc2c(c1)S(=O)(=O)c1ccccc1C2=O | 9.2µM* | 18µM* | -5% | 4% | -2% | 22
O=C(CNC(=O)c1ccccc1Br)N/N=C/c1ccco1 | -9% | 4% | x | -8% | 3% | -11
CCCCCC(=O)N(Cc1ccccc1)c1c(N)n(CCOC)c(=O)[nH]c1=O | -11% | -4% | x | 2% | -4% | 1
Cc1ccc(NCCC(=O)c2cccc([N+](=O)[O-])c2)c(C)c1 | 10µM* | 8.2µM* | 14% | -40% | u | -16
CN1CCc2[nH]c3ccc(Cl)cc3c2C1 | -25% | 4% | 1% | 13% | 8% | x
CCOCCn1cnc2sc(C(=O)NCCCN3CCOCC3)c(C)c2c1=O | 15% | 4% | 2% | 3% | -1% | -6
CCOc1ccc(/C(O)=C/C(=O)C(=O)Nc2ccc(S(=O)(=O)NC(C)=O)cc2)cc1 | -19% | 26µM* | -1% | -5% | -18% | 0
COc1ccc(-c2nsc(NC(=O)c3oc4ccccc4c3C)n2)cc1 | -29% | u | 5% | 4% | -5% | x
COc1ccc2c(COC(=O)c3ccc(C)c(S(=O)(=O)N4CCOCC4)c3)cc(=O)oc2c1 | 16µM* | u | x | -4% | -10% | -15
CCOc1ccccc1CNC(=O)Cn1nc(C)c2nn(-c3ccc(Cl)cc3)c(C)c2c1=O | 18µM* | u | 3% | -4% | -20% | x
CCSc1nc2sc3c(c2c(=O)n1-c1ccc(C)cc1)CCCC3 | 8.2µM* | u | -1%[12.3 µM] | 1% | 3% | x
CCC1(c2ccccc2)NC(=O)N(CC(=O)NC2CCCC2)C1=O (stereo not given) | -16% | 7% | 0% | 0% | -3% | 3
Cc1ccc(S(=O)(=O)NC2=C(N3CCN(Cc4ccccc4)CC3)C(=O)c3ccccc3C2=O)cc1 | 16µM* | 23µM* | 0% | -18% | -1% | -11
CCCCOc1[nH]c2nc(-c3ccco3)n(Cc3ccco3)c(=N)c2c1C#N | 23µM* | u | -5% | -13% | u | -82*
